About 83,000 compounds went through this panel and 20% of them were active in at least one assay; those are over-represented in the sample as a whole.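 Values shown are percent growth following 48 h exposure of cells in 96-well plates to a single concentration of compound; below 10 was considered active.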 Calls of active or inactive are those of the source.

In the experiment the test system is SR leukemia. Put plainly: NCI-60 one-dose screen, 48 h (100 = growth as untreated, 0 = no growth, -100 = all killed). The following applies: 10 µM unless noted.
On to `O=C(Nc1nc2ccc(C(=O)N3CCN(/C=C/c4ccccc4)CC3)cc2s1)c1ccc(NCCc2ccccc2)c([N+](=O)[O-])c1`, for which the growth was -13.7% (active).
For `COC12C=C/C(=C(/C(=O)OCc3ccncc3)C(=O)CCCCCCCCC3(OC)C=C/C(=C(/C(=O)OCc4ccncc4)C(=O)CCCCCCCC1)O3)O2`, the growth was -16.2% (active).
As to `Cc1ccc2c(n1)C(=O)C(Br)=C(C1CCCC1)C2=O`, the growth is 31.1% (inactive).
In the case of `C#COc1cccc(Nc2c(C#N)cnc3ncc(NC(=O)CCl)cc23)c1` it was 10.2% [6.25 µM] (inactive); in that of `COc1cc(-c2csc(NC(=O)c3ccc(N4CCOCC4)c(C(F)(F)F)c3)n2)cc(OC)c1OC`, 23.3% (inactive).
Take `CC/C=C\C[C@H](O)C/C=C1/C(=O)C=C[C@@H]1C/C=C\CCCC(=O)N(C)C`: the growth is 6.2% (active).
Consider `Oc1c(I)cc(I)cc1CNCCN(Cc1ccccn1)Cc1ccccn1`, for which the growth is -9.62% (active).
In the case of `CC1=C([Se]CC(OC(=O)CC[Se]c2ccccc2)C(=O)NC(C)(C)C)C(=O)c2ccccc2C1=O` (stereo not drawn) it was -27.7% (active); in that of `Cc1cn(-c2cc(NC(=O)c3cncc(C#Cc4cnc(N)c5ncccc45)c3)cc(C(F)(F)F)c2)cn1`, 62.7% (inactive).
For `CC(C)c1ccc(-n2c(=S)[nH]c3sc4cc(O)ccc4c3c2=O)cc1`, the growth is 102% (inactive).
For `COc1ccccc1CNc1c2ccccc2nc2ccccc12`, the growth was 9.9% (active).
Consider `COC(=O)c1nc(-c2ccccc2)oc1S(=O)(=O)Cc1ccccc1`, for which the growth is -11.5% (active).
For the molecule `O=C1/C(=C/c2ccccc2Br)COc2ccc(O)cc21`, the growth was 10.3% (inactive).

The values above are taken from PubChem BioAssay (NCI).
